Results filed as inconclusive are left out. Unmarked numbers belong to inactive results. Active and inactive are the calls of the source. Calls come from the whole dose curve; as a rule, active = well fitted inhibition curve with a large enough effect; inconclusive = small, poorly fitted or top-dose-only effect; inactive = flat fitted curve, though single readings scatter.
% is set by controls: 0 for no effect and ±100 for the full control effect.
Note: nearly all actives have a fitted effect of over 65% in size.

Chain of Glutathione peroxidase 1 (Homo sapiens) (P07203 whole entry, looked up): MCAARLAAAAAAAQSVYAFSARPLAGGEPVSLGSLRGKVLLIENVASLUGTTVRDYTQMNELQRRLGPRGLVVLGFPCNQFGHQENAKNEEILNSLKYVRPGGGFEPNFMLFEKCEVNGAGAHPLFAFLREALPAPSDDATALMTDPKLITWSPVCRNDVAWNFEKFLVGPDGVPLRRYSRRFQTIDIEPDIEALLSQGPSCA
Chain of Phospholipid hydroperoxide glutathione peroxidase GPX4 (Homo sapiens) (P36969 whole entry, looked up): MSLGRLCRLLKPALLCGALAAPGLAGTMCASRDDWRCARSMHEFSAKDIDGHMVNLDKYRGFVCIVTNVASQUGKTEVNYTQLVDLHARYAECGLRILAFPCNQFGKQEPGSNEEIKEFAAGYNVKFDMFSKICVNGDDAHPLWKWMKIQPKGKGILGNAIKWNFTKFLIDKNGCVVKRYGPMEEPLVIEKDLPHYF

One assay concerns the target Glutathione peroxidase 1 (Homo sapiens) (UniProt P07203). The assay is described as follows: Primary qHTS Assay for Inhibitors of Recombinant Selenoprotein Glutathione Peroxidase 1 (GPX1) (AID 1845191). The note with it: recombinant GPX1, GR-coupled NADPH fluorescence, 15 min; series mostly up to 27.7 µM; activity, negative = inhibition: at the top concentration. Summed up:
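GPX1 10 nM, GR 100 nM, GSH 1 mM, NADPH 0.5 mM, CHP 0.5 mM (final). 30-min cpd preincubation, RT. Ex340/Em450 read t=0, t=15 min.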
For orientation: Quantitative high-throughput screening tests each substance at several concentrations.
With `CC(C)(O)/C=C/C(=O)[C@](C)(O)[C@H]1[C@H](O)C[C@@]2(C)[C@@H]3CC=C4[C@@H](C=C(O[C@@H]5O[C@H](CO)[C@@H](O)[C@H](O)[C@H]5O)C(=O)C4(C)C)[C@]3(C)C(=O)C[C@]12C`, the “outcome” value was “inactive [at 15.3 µM]”.
Regarding `COc1ccc(CCC(=O)c2c(O)cc(O[C@@H]3O[C@H](CO)[C@@H](O)[C@H](O)[C@H]3O[C@@H]3O[C@@H](C)[C@H](O)[C@@H](O)[C@H]3O)cc2O)cc1O`, the “activity, negative = inhibition” value is -18.3% [at 48.8 µM].
Same read-out and setting: then `CC(C)c1c(NC(=O)Nc2ccc(Cl)cc2)c(=O)n(-c2ccccc2)n1C`, with -7.69% [at 48.8 µM].
`C[C@@H](c1ccccc1)N(C(N)=NC#N)c1cccc2ncccc12`: the “outcome” value was “inactive [at 48.8 µM]”.
Still for that read-out and setting: then `CC(C)(C)NS(=O)(=O)c1ccc(-c2ccc3[nH]nc(N)c3c2)cc1`, with “inactive [at 48.8 µM]”.
`CC(=O)OC[C@]12[C@H](OC(C)=O)[C@H](OC(=O)c3ccccc3)[C@@H]3[C@@H](OC(C)=O)[C@]1(OC3(C)C)[C@H](C)C[C@H](OC(=O)c1ccccc1)[C@@H]2OC(=O)c1ccccc1`: the “activity, negative = inhibition” value is -18.9% [at 15.3 µM].
`CC1=C2C[C@@]3(C)[C@@H](CCC[C@@H]3C)C[C@@]2(O)OC1=O`: the “activity, negative = inhibition” value is -8.79% [at 48.8 µM].
With `CC(=O)/C=C/C1(O)C(C)CC(O[C@@H]2O[C@H](CO)[C@@H](O)[C@H](O)[C@H]2O)CC1(C)C` (stereo partly specified), the result was inactive.
`CC1CCC2C(C)(C)C(O)C(O)CC2(C)C12Cc1c(O)cc(CO)c(C=O)c1O2` (stereo unspecified): the “activity, negative = inhibition” value was -14.9%.
`Cc1occc(=O)c1O[C@@H]1O[C@H](CO[C@@H]2OC[C@](O)(CO)[C@H]2O)[C@@H](O)[C@H](O)[C@H]1O`: the “activity, negative = inhibition” value is -4.08%.
Turning to `COC(=O)c1c(CC=C(C)C)c(OC2OC(CO)C(O)C(O)C2O)c2ccccc2c1OC1OC(CO)C(O)C(O)C1O` (stereo unspecified), the “outcome” value was “inactive [at 15.3 µM]”.
The same measure, in the same setting: then `COc1ccc(OC)c(C2C(C#N)=C(N)Oc3n[nH]c(-c4ccc5ccccc5c4)c32)c1` (stereo unspecified), with “inactive [at 48.8 µM]”.

A further assay deals with Phospholipid hydroperoxide glutathione peroxidase GPX4 (Homo sapiens) (UniProt P36969). The assay is described as follows: Primary qHTS Assay for Inhibitors of Recombinant Selenoprotein Glutathione Peroxidase 4 (GPX4) (AID 1845192). The note with it: recombinant GPX4, GR-coupled NADPH fluorescence, 15 min; series mostly up to 27.8 µM; activity change, negative = inhibition: at the top concentration. Summed up:
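qHTS, GR-coupled: GPX4 200 nM + cpd 30 min RT → GSH 1 mM, NADPH 0.5 mM, GR 100 nM → CHP 0.5 mM start; fluor 340/450 at t0 and t15 min; no-enzyme wells as control.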
For `COc1cc(-c2ccc(O)cc2)c(OC)c(O)c1C1=CC(=O)OC1CC(=O)O` (stereo unspecified), the “activity change, negative = inhibition” value is -13.2%.
Same read-out and setting: then `CC/C=C/C=C/C1(C)OC(CC(CO)OC)=CC1=O` (stereo unspecified), with 1.71% [at 50 µM].
For the compound `CC(=O)O[C@@H]1[C@H](O[C@@H]2O[C@H](CO)[C@@H](O)[C@H](O)[C@H]2O)[C@@H](O[C@@H]2O[C@@H](C)[C@H](O)[C@@H](O[C@@H]3O[C@H](CO)[C@@H](O)[C@H](O)[C@H]3O)[C@H]2O)[C@H](OC(=O)[C@]23CCC(C)(C)C[C@H]2C2=CCC4[C@@]5(C)C[C@H](O)[C@H](O[C@@H]6O[C@H](C(=O)O)[C@@H](O)[C@H](O)[C@H]6O)[C@@](C)(C(=O)O)C5CC[C@@]4(C)[C@]2(C)CC3)O[C@@H]1C` (stereo partly specified), the “outcome” value was “inactive [at 9.73 µM]”.
`COc1cc(C2OCC3(O)C(c4ccc(O[C@@H]5O[C@H](CO)[C@@H](O)[C@H](O)[C@H]5O)c(OC)c4)OCC23O)ccc1O` (stereo partly specified): the “activity change, negative = inhibition” value was -5.75%.
Still for that read-out and setting: in the case of `CC12CC(c3ccoc3)OC(=O)C1CCC1(C)C2CCC(O)C1(C)O` (stereo unspecified) it was 0.784%.
Consider `COc1cccc2c1c(O)c(C(=O)N(C)c1ccc(C(F)(F)F)cc1)c(=O)n2C`, for which the Potency entry was “inactive”.
For the compound `CC1(C)CC[C@]2(C(=O)OC3OC(CO)C(O)C(O)C3O)CC[C@]3(C)C(=CCC4[C@@]5(C)C[C@@H](O)[C@H](OC6OC(C(=O)O)C(O)C(O)C6O)C(C)(C)C5CC[C@]43C)[C@@H]2C1` (stereo partly specified), the “activity change, negative = inhibition” value was -10.3% [at 15.3 µM].
Consider `CC(C)=CCC(O)[C@](C)(O)C1[C@H](O)C[C@@]2(C)C3CC=C4C(C[C@H](O)[C@@H](O[C@@H]5O[C@H](CO)[C@@H](O)[C@H](O)[C@H]5O)C4(C)C)[C@]3(C)C(=O)C[C@]12C` (stereo partly specified), for which the “activity change, negative = inhibition” value was 0.743% [at 15.3 µM].
The same measure, in the same setting: then `CC1CC2OCC3(O)CCC(O)C(C14CC(c1ccoc1)OC4=O)C23CO` (stereo unspecified), with -5.16%; and `CC(=O)OC(C)C(C)(O)C(=O)O[C@@H]1CC[C@]2(C)CC(=O)C(=C(C)C)C[C@H]2[C@]1(C)OC(C)=O` (stereo partly specified), with -12%; and `C=C[C@@]1(C)CCC2=C([C@H]1OC(C)=O)[C@H](OC(C)=O)CC1[C@](C)(C(=O)OC)CC[C@H](OC(C)=O)[C@]21C` (stereo partly specified), with -2.86%.
Turning to `Cc1ccc(-c2c(-c3nn(C)c4ncnc(N5CC[C@H](N6CCCCC6)C5)c34)cnn2C)cc1`, the “activity change, negative = inhibition” value is 7.52% [at 50 µM].
Turning to `CC1(C)CC[C@]2(C(=O)O)CC[C@]3(C)C(=CCC4[C@@]5(C)C[C@@H](O)[C@H](O)[C@@](C)(CO)C5[C@H](O)C[C@]43C)[C@@H]2C1` (stereo partly specified), the outcome was inactive.
Same read-out and setting: then `CC(C)=CCC[C@](C)(O[C@@H]1O[C@H](CO[C@@H]2O[C@@H](CO)[C@H](O)[C@H]2O[C@@H]2OC[C@@H](O)[C@H](O)[C@H]2O)[C@@H](O)[C@H](O)[C@H]1O)[C@H]1CC[C@]2(C)[C@@H]1[C@H](O)CC1[C@@]3(C)CC[C@H](O[C@@H]4O[C@H](CO)[C@@H](O)[C@H](O)[C@H]4O[C@@H]4O[C@H](CO)[C@@H](O)[C@H](O)[C@H]4O)C(C)(C)C3CC[C@]12C` (stereo partly specified), with “inactive [at 9.73 µM]”.

Source of the values: PubChem BioAssay (NCATS).
